# From PubChem BioAssay AID1508602 (The Scripps Research Institute Molecular Screening Center, 2020)
# Among all 650,000 compounds or so, about 6,800 (1%) were called active. Rule as the data show it: active = activation above about 4.9%; inactive = the rest. Many of the other results were omitted from the sample, so actives are more common in it than they were.
# Target: G-protein coupled receptor 151 (Homo sapiens) (UniProt Q8TDV0)
# Experiment: activators of human GPR151, primary screen, cell-based, PathHunter beta-arrestin, luminescence (AID 1508602);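 also: 0% = median of compound wells and 100% = cells with positive control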
# Conditions: PathHunter beta-arrestin GPR151 cells, at 11.2 µM, stronger effect = higher value
# G-protein coupled receptor 151 (Homo sapiens), sequence (Q8TDV0 whole entry, looked up): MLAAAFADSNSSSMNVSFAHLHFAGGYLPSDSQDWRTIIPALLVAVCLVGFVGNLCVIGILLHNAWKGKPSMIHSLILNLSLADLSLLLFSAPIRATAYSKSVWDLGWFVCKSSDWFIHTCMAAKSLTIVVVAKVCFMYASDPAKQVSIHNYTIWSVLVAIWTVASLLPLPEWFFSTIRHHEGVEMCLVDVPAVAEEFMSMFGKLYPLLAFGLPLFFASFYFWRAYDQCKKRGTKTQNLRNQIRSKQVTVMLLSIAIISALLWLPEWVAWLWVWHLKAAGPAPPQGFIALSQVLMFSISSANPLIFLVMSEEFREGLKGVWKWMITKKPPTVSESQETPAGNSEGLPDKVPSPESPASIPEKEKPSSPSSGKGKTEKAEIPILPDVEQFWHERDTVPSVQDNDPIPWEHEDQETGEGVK
row,SMILES,activation
1,O=C(Cn1nc(-c2ccc3c(c2)OCCO3)ccc1=O)Nc1cccc(C(=O)NC2CC2)c1,0.799% (inactive)
2,CCN(CC)CCOC(=O)c1ccc(OC)cc1OCCN(CC)CC,1.9% (inactive)
3,CCOC(=O)c1ccc(CNC(=O)c2cc(CCc3ccccc3)no2)o1,0.0388% (inactive)
4,O=C(Nc1ccc2[nH]ncc2c1)N1CCCNCC1,5.34% (active)
5,C=CCc1cccc(/C=N/NC(=O)CCC(=O)Nc2ccc(Br)cc2)c1O,7.12% (active)
6,CCOC(=O)c1[nH]c2ccc(OC)cc2c1NC(=S)N1CCN(c2ncccn2)CC1,2.39% (inactive)
7,O=C1NC(=O)c2cc(N3C(=O)c4cccc([N+](=O)[O-])c4C3=O)ccc21,-0.912% (inactive)
8,COc1ccc(-c2noc(-c3ccccc3Cl)n2)cc1,6.08% (active)
9,Cc1c(C(=O)Oc2ccccc2)sc2ncn(Cc3ccccc3F)c(=O)c12,1.05% (inactive)
10,Cc1cc2nc(C3CCCCN3C(=O)c3cscn3)[nH]c2cc1C (stereo not given),-0.0121% (inactive)
11,Cc1ccc2c(CC(=O)N3CCc4ccccc4C3)cc(=O)oc2c1,-1.02% (inactive)
12,CCN(CC)CCCNCC(=O)Nc1ncc(C)s1,-1.43% (inactive)
13,CCOc1ccc(-n2c(C)cn3c4c(=O)n(CC(C)C)c(=O)n(C)c4nc23)cc1,0.368% (inactive)
14,O=S(=O)(c1cccs1)N1CCc2nc(-c3cccnc3)nc(N3CCCCC3)c2C1,0.747% (inactive)
15,CSc1nc(N)nc2nc[nH]c12,16.2% (active)
16,CCOC(=O)c1oc2ccc(C=O)c(Cl)c2c1C,0.651% (inactive)
17,CCCOc1ccccc1C1CC(=O)C2=C(C1)Nc1ccccc1N(C(C)=O)C2c1ccc(OC)cc1 (stereo not given),-0.237% (inactive)
18,Cc1cnc(CN(C)C(=O)CC2(c3ccccc3C)CC(=O)N(CCN(C)C)C2=O)[nH]1 (stereo not given),1.18% (inactive)
19,CCOC(=O)C1CCN(C(=O)CN2C(=O)c3cccnc3Oc3ccc(C)cc32)CC1,2.66% (inactive)
20,CC1CCN(CC(=O)Nc2ccccc2Cl)CC1,20.2% (active)
21,O=C(O)CN1C(=O)CC(N2C(=O)/C(=C/c3ccc(F)cc3)SC2=S)C1=O (stereo not given),-1.59% (inactive)
22,Cn1nc2c(nc1=O)[nH]c1ccccc12,-0.513% (inactive)
23,N#Cc1ccc(C(=O)OCC(=O)Nc2ccc3[nH]c(=O)[nH]c3c2)cc1,0.615% (inactive)
24,CCOC(=O)c1sc(NC(=O)C(C)Sc2nnc(CNC(=O)c3ccc(OC)cc3)n2Cc2ccccc2)c(C(=O)OCC)c1C (stereo not given),-1.72% (inactive)
25,O=S(=O)(c1ccc(F)cc1)N1CCN(Cc2ccccc2F)CC1,0.53% (inactive)
